In PubChem BioAssay AID1159580 (chemical genetic matrix, 2015):
Screen size: about 5,500 compounds; about 2,000 (36%) were called active. Another 18% or so got no clear call; they are omitted. Cut-off read from the data, not from the text of the source: active = normalized growth mostly below about 0.91 (no sharp cut-off); inconclusive = no clear call, values can overlap the other calls; inactive = mostly above about 0.92. Some of the results follow.

Experiment: chemical genetic growth profiling, strain panel (AID 1159580);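 note: tested at 20 µM; growth read once vehicle control cultures reached saturation at 30 °C; 1 = growth at the plate median or of vehicle wells; lower values mean less growth of the strain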
Settings: growth OD

Measured: normalized growth

O=C(/C=C/c1ccccc1)c1c(O)cc(O)cc1O
inactive: S. cerevisiae deletion strains, locus YAL013W, strain DEP1, hits give low values 1.01 | S. cerevisiae deletion strains, locus YBR021W, strain FUR4, hits give low values 0.995 | S. cerevisiae deletion strains, locus YBR229C, strain ROT2, hits give low values 1.01 | S. cerevisiae deletion strains, locus YCL029C, strain bik1, hits give low values 1 | S. cerevisiae deletion strains, locus YDL035C, strain GPR1, hits give low values 1.02 | S. cerevisiae deletion strains, locus YDL074C, strain BRE1, hits give low values 1.02 | S. cerevisiae deletion strains, locus YDL101C, strain DUN1, hits give low values 1.01 | S. cerevisiae deletion strains, locus YDL134C, strain PPH21, hits give low values 1.02 | S. cerevisiae deletion strains, locus YDL185W, strain tfp1, hits give low values 1.01 | S. cerevisiae deletion strains, locus YDL192W, strain arf1, hits give low values 1 | S. cerevisiae deletion strains, locus YDR101C, strain arx1, hits give low values 0.999 | S. cerevisiae deletion strains, locus YDR150W, strain NUM1, hits give low values 1.02 | S. cerevisiae deletion strains, locus YDR162C, strain NBP2, hits give low values 1.04 | S. cerevisiae deletion strains, locus YDR318W, strain mcm21, hits give low values 0.995 | S. cerevisiae deletion strains, locus YDR388W, hits give low values 0.997 | S. cerevisiae deletion strains, locus YDR502C, strain sam2, hits give low values 1 | S. cerevisiae deletion strains, locus YEL061C, strain CIN8, hits give low values 1.01 | S. cerevisiae deletion strains, locus YER110C, hits give low values 1.01 | S. cerevisiae deletion strains, locus YER155C, strain BEM2, hits give low values 1.01 | S. cerevisiae deletion strains, locus YER167W, strain BCK2, hits give low values 1.01 | S. cerevisiae deletion strains, locus YGL078C, strain dbp3, hits give low values 1 | S. cerevisiae deletion strains, locus YGL086W, strain mad1, hits give low values 1 | S. cerevisiae deletion strains, locus YGL248W, strain PDE1, hits give low values 1.01 | S. cerevisiae deletion strains, locus YGR078C, strain PAC10, hits give low values 1.03 | S. cerevisiae deletion strains, locus YGR135W, strain pre9, hits give low values 1 | S. cerevisiae deletion strains, locus YGR229C, strain SMI1, hits give low values 1.02 | S. cerevisiae deletion strains, locus YGR252W, strain gcn5, hits give low values 0.972 | S. cerevisiae deletion strains, locus YHR030C, strain SLT2, hits give low values 1.01 | S. cerevisiae deletion strains, locus YHR079C, strain IRE1 (second series), hits give low values 0.994 | S. cerevisiae deletion strains, locus YHR094C, strain hxt1, hits give low values 1 | S. cerevisiae deletion strains, locus YHR129C, strain ARP1, hits give low values 1.01 | S. cerevisiae deletion strains, locus YHR200W, strain rpn10, hits give low values 1 | S. cerevisiae deletion strains, locus YIL066C, strain RNR3, hits give low values 1.02 | S. cerevisiae deletion strains, locus YIL073C, strain SPO22, hits give low values 1.04 | S. cerevisiae deletion strains, locus YIL125W, strain kgd1, hits give low values 1 | S. cerevisiae deletion strains, locus YIR030C, strain dcg1, hits give low values 0.999 | S. cerevisiae deletion strains, locus YJL095W, strain BCK1, hits give low values 1.01 | S. cerevisiae deletion strains, locus YJL134W, strain LCB3, hits give low values 1.01 | S. cerevisiae deletion strains, locus YJL168C, strain set2, hits give low values 0.993 | S. cerevisiae deletion strains, locus YJL187C, strain SWE1 (second series), hits give low values 1.01 | S. cerevisiae deletion strains, locus YJR043C, strain POL32, hits give low values 0.998 | S. cerevisiae deletion strains, locus YJR075W, strain HOC1, hits give low values 1.01 | S. cerevisiae deletion strains, locus YKL009W, strain mrt4, hits give low values 1.01 | S. cerevisiae deletion strains, locus YKL068W, hits give low values 1 | S. cerevisiae deletion strains, locus YKL085W, strain MDH1 (second series), hits give low values 1 | S. cerevisiae deletion strains, locus YKL085W, strain MDH1, hits give low values 1 | S. cerevisiae deletion strains, locus YKL190W, strain CNB1, hits give low values 1.01 | S. cerevisiae deletion strains, locus YKR001C, strain vps1, hits give low values 1.01 | S. cerevisiae deletion strains, locus YLR039C, strain RIC1, hits give low values 1.04 | S. cerevisiae deletion strains, locus YLR058C, strain SHM2, hits give low values 1.01 | S. cerevisiae deletion strains, locus YLR102C, strain apc9, hits give low values 0.998 | S. cerevisiae deletion strains, locus YLR262C, strain YPT6, hits give low values 1.06 | S. cerevisiae deletion strains, locus YLR268W, strain sec22, hits give low values 0.989 | S. cerevisiae deletion strains, locus YLR330W, strain CHS5, hits give low values 1.01 | S. cerevisiae deletion strains, locus YLR342W, strain FKS1 (second series), hits give low values 1 | S. cerevisiae deletion strains, locus YLR371W, strain rom2, hits give low values 0.997 | S. cerevisiae deletion strains, locus YLR418C, strain cdc73, hits give low values 0.992 | S. cerevisiae deletion strains, locus YML016C, strain PPZ1, hits give low values 1.01 | S. cerevisiae deletion strains, locus YML032C, strain rad52, hits give low values 1 | S. cerevisiae deletion strains, locus YML124C, strain tub3, hits give low values 1.01 | S. cerevisiae deletion strains, locus YMR078C, strain ctf18, hits give low values 1 | S. cerevisiae deletion strains, locus YMR223W, strain ubp8, hits give low values 0.995 | S. cerevisiae deletion strains, locus YMR263W, strain SAP30, hits give low values 1.02 | S. cerevisiae deletion strains, locus YMR307W, strain GAS1, hits give low values 0.915 | S. cerevisiae deletion strains, locus YNL067W, strain RPL9B, hits give low values 1.01 | S. cerevisiae deletion strains, locus YNL128W, strain TEP1, hits give low values 1.02 | S. cerevisiae deletion strains, locus YNL153C, strain GIM3, hits give low values 1.03 | S. cerevisiae deletion strains, locus YNL233W, strain BNI4, hits give low values 1.02 | S. cerevisiae deletion strains, locus YNL250W, strain rad50, hits give low values 1.01 | S. cerevisiae deletion strains, locus YNL271C, strain bni1, hits give low values 1 | S. cerevisiae deletion strains, locus YNL298W, strain CLA4, hits give low values 1.01 | S. cerevisiae deletion strains, locus YNL307C, strain MCK1, hits give low values 1.01 | S. cerevisiae deletion strains, locus YNL322C, strain KRE1, hits give low values 1.01 | S. cerevisiae deletion strains, locus YNR052C, strain pop2, hits give low values 0.998 | S. cerevisiae deletion strains, locus YOL006C, strain TOP1, hits give low values 1.05 | S. cerevisiae deletion strains, locus YOL012C, strain htz1 0.787 | S. cerevisiae deletion strains, locus YOL147C, strain pex11, hits give low values 1.01 | S. cerevisiae deletion strains, locus YOR061W, strain CKA2, hits give low values 1.01 | S. cerevisiae deletion strains, locus YOR069W, strain VPS5, hits give low values 1.01 | S. cerevisiae deletion strains, locus YOR136W, strain idh2, hits give low values 0.995 | S. cerevisiae deletion strains, locus YOR144C, strain elg1, hits give low values 1 | S. cerevisiae deletion strains, locus YOR184W, strain ser1, hits give low values 1.01 | S. cerevisiae deletion strains, locus YOR316C, strain cot1, hits give low values 0.996 | S. cerevisiae deletion strains, locus YPL055C, strain LGE1, hits give low values 1.05 | S. cerevisiae deletion strains, locus YPL241C, strain CIN2, hits give low values 1.01 | S. cerevisiae deletion strains, locus YPR119W, strain clb2, hits give low values 0.997 | S. cerevisiae deletion strains, locus YPR141C, strain kar3, hits give low values 1.01 | S. cerevisiae deletion strains, locus YPR163C, strain tif3, hits give low values 1 | S. cerevisiae deletion strains, locus YPR167C, strain met16, hits give low values 0.998 | S. cerevisiae deletion strains, strain wtn01, hits give low values 1.01 | S. cerevisiae strains, strain wild type, hits give low values 1.01
